Consider 33 targets from the supplement of paper PMC10849652.

Targets with a hit are over-represented here; the source holds about 8,800 in all. About 0.5% of all pairs of compound and target were hits. Values without a mark were called inactive.

UniProt Q8WVR3, sequence (Q8WVR3 whole entry, looked up): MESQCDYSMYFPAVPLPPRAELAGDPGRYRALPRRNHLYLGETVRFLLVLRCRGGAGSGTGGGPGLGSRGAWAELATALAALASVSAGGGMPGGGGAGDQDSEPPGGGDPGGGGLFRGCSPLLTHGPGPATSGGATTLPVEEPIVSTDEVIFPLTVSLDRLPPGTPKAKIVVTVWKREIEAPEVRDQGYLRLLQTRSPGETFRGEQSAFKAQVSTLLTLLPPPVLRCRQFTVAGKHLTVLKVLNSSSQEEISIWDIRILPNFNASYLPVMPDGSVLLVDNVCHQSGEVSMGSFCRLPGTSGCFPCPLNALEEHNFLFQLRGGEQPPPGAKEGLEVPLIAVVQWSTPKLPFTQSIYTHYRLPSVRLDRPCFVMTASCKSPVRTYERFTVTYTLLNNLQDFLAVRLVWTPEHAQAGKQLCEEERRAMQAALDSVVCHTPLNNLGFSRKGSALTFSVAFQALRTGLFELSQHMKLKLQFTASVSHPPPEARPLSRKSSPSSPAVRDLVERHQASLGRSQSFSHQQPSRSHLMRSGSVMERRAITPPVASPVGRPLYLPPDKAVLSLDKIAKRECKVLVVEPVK
UniProt Q9Y448, sequence (Q9Y448 whole entry, looked up): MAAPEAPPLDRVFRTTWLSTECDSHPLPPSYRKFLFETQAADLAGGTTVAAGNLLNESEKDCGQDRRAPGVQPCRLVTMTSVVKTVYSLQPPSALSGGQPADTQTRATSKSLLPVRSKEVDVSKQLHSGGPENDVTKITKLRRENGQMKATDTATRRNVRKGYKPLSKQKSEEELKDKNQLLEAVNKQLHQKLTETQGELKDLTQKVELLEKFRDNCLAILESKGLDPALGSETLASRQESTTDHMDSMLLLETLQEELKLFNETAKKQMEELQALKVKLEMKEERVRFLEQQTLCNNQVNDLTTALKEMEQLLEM
UniProt P07948, sequence (P07948 whole entry, looked up): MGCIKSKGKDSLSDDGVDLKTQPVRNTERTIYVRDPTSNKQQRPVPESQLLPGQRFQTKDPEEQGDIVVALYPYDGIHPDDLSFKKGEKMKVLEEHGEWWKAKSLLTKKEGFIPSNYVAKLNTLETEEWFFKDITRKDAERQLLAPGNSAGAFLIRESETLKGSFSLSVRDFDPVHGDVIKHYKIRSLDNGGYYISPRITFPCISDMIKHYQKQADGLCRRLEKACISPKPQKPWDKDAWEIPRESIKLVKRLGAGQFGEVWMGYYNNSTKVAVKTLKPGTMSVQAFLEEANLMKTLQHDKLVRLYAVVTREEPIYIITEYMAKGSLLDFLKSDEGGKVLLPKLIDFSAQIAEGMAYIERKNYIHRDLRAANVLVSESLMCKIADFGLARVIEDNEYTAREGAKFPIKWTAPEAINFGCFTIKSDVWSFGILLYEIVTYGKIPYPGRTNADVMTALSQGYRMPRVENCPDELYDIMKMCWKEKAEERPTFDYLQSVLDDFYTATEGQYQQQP
UniProt Q9H6V9, sequence (Q9H6V9 whole entry, looked up): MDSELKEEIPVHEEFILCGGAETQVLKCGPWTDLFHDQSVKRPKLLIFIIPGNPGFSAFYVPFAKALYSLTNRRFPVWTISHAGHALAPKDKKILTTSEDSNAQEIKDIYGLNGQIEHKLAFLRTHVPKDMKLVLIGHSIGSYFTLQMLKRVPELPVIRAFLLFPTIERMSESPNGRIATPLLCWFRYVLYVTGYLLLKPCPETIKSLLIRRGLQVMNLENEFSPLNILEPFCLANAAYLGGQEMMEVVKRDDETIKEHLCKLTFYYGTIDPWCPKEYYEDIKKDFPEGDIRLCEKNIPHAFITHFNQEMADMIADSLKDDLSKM
UniProt Q9BTE3, sequence (Q9BTE3 whole entry, looked up): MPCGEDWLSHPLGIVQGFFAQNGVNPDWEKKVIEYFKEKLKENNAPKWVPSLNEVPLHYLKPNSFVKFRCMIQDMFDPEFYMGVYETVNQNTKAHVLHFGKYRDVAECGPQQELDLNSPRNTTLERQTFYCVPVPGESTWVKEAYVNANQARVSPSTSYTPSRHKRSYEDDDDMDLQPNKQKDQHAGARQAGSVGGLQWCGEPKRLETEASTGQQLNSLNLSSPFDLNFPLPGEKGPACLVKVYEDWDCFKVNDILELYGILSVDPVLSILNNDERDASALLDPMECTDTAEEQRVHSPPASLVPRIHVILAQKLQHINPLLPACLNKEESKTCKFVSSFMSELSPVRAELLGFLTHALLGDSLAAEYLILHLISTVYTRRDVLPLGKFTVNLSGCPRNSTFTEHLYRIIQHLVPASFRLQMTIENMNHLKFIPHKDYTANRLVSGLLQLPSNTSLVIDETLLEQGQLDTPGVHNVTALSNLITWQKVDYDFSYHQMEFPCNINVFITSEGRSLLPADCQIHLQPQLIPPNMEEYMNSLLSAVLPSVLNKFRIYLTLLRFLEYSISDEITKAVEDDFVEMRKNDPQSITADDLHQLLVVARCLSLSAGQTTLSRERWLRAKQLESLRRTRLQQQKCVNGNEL
UniProt Q8N3R9, sequence (Q8N3R9 whole entry, looked up): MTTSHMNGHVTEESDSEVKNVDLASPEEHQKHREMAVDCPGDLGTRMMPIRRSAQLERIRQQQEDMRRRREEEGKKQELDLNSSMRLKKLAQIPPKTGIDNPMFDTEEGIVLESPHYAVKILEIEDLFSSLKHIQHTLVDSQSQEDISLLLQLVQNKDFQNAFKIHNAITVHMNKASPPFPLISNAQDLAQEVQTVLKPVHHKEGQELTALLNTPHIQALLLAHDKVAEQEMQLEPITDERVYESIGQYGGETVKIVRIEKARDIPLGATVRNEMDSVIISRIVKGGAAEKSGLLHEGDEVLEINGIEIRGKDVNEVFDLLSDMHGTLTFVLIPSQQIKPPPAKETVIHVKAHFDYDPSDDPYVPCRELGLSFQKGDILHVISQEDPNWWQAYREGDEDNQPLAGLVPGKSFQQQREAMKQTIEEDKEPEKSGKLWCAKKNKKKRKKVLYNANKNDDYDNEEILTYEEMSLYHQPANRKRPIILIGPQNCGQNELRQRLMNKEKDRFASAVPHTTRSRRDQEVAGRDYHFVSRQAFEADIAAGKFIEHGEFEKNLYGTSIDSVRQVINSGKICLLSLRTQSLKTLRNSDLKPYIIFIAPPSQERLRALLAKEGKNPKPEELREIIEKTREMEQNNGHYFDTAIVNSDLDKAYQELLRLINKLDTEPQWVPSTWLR
UniProt Q9BTT4, sequence (Q9BTT4 whole entry, looked up): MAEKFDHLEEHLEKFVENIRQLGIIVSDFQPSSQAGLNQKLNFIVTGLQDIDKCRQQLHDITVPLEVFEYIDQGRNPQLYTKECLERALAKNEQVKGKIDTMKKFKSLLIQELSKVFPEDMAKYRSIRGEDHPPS
UniProt P53671, sequence (P53671 whole entry, looked up): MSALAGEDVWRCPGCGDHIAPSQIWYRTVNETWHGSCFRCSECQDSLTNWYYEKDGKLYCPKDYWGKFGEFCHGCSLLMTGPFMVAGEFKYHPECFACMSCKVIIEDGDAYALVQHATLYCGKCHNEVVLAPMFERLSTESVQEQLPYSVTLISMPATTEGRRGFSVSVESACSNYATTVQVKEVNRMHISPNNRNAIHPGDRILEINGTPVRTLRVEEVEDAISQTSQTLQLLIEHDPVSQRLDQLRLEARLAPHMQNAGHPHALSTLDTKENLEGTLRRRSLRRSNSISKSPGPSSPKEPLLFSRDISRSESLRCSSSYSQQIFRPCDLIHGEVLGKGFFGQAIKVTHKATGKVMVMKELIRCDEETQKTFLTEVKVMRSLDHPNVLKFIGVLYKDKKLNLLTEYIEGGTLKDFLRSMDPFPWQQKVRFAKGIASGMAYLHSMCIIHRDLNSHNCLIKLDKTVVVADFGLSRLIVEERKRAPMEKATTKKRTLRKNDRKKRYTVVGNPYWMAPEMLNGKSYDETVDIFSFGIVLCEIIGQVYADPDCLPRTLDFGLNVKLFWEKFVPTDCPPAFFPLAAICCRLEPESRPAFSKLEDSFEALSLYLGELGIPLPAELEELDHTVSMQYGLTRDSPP
UniProt Q12851, sequence (Q12851 whole entry, looked up): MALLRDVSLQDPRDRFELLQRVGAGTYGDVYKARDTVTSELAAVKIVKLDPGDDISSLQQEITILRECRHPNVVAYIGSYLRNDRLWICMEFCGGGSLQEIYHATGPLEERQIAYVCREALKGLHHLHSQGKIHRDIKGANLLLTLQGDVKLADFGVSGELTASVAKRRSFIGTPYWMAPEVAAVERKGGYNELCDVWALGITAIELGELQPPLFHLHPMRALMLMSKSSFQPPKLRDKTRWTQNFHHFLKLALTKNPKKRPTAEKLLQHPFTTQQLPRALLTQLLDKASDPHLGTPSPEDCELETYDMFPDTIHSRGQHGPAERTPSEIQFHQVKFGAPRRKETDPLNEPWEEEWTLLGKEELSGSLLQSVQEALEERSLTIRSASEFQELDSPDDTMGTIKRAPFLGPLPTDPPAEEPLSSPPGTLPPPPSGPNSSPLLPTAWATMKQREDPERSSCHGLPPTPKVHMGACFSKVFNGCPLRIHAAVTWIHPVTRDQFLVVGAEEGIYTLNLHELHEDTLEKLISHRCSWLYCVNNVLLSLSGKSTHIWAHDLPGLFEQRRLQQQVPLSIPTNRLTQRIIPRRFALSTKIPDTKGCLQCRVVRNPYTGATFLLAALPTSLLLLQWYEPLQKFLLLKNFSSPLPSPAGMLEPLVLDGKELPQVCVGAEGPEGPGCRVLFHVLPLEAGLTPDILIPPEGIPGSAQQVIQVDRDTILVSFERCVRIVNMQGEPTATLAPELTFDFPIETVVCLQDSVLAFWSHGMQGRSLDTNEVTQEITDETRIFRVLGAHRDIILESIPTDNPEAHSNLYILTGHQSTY
UniProt Q9BVC4, sequence (Q9BVC4 whole entry, looked up): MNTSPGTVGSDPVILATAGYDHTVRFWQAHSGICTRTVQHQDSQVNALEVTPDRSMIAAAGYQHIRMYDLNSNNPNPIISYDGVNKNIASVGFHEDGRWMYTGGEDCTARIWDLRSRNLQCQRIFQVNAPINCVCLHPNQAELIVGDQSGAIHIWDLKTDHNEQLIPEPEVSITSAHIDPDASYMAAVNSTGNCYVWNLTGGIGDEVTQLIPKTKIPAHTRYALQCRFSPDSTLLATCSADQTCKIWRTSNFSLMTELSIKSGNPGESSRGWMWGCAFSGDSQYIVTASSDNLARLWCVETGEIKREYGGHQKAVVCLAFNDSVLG

Compound in the experiment: c1ccc([C@@H]2C[C@H]2NC2CCNCC2)cc1
Nature of the experiment: log2 fold change, soluble protein after heating vs DMSO (PISA); higher = thermal stabilisation; K562 lysate, 10 uM; active = over 0.2 and 3.5 SD of the protein, either way, in both replicates (recomputed). The method in brief: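 Quantification was by TMTpro 16plex LC-MS/MS with equalised channel sums, applied to the supernatant after 21,000xg for 90 min. Samples were crude K562 extract at 1 mg/mL protein in PBS pH 7.4 with 1 mM MgCl2, treated with 10 μM compound for 30 min, heated for 3 min across 48°C-58°C, pooled and brought to 0.5% NP-40 at 4°C. Values are log-two fold changes in thermal stability relative to solvent controls, from duplicates.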
For LIMK2 isoform 3 (UniProt P53671), the log2 fold change is -0.132.
For MAPK1 (UniProt P28482), the log2 fold change is 0.012.
The value for MAP4K2 (UniProt Q12851) was -0.087; that for MAPK3 (UniProt P27361) was -0.048; that for LSG1 (UniProt Q9H089) was -0.044.
The same measure for MED10 (UniProt Q9BTT4): -0.009; for KMT2A isoform 3 (UniProt Q03164): 0.016; for MARCHF6 (UniProt O60337): 0.029.
The same measure for MICU2 (UniProt Q8IYU8): -0.002; for MAP7D3 (UniProt Q8IWC1): -0.05.
Turning to KLC2 (UniProt Q9H0B6), the log2 fold change is 0.122.
In the case of KNL1 (UniProt Q8NG31), the log2 fold change is -0.001.
The value for LIG4 (UniProt P49917) was 0.078; that for MICU1 isoform 3 (UniProt Q9BPX6) was 0.196; that for MAP4K4 isoform 3 (UniProt O95819) was 0.083.
The value for MARF1 (UniProt Q9Y4F3) was -0.023; that for KNSTRN (UniProt Q9Y448) was 0.034; that for MGAT5 (UniProt Q09328) was 0.083.
Consider MPP5 (UniProt Q8N3R9), for which the log2 fold change was -0.11.
The value for LYN (UniProt P07948) was 0.011.
As to LDAH isoform 2 (UniProt Q9H6V9), the log2 fold change is -0.002.
The value for MRPL12 (UniProt P52815) was 0.047.
For LARS2 (UniProt Q15031), the log2 fold change is 0.064.
The same measure for MED17 (UniProt Q9NVC6): 0.02; for KIF2A isoform 4 (UniProt O00139): 0.04; for MAP11 (UniProt Q8WVR3): -0.03.
For MAST4 (UniProt O15021), the log2 fold change is 0.
The value for MRPL28 (UniProt Q13084) was 0.356; that for MIPEP (UniProt Q99797) was -0.008.
The same measure for MCMBP (UniProt Q9BTE3): 0.057; for MFF isoform 2 (UniProt Q9GZY8): -0.125; for MAST2 (UniProt Q6P0Q8): -0.028.
The same measure for MLST8 (UniProt Q9BVC4): 0.011.
